Source: PubChem BioAssay (NCATS)
This is one part of the list. Records with an inconclusive call do not appear. Values without a mark were called inactive. The source made the active and inactive calls. Calls follow the shape of the full dose curve.

molecular target: Papain (Carica papaya) (UniProt P00784); assay: Selectivity profile for inhibitors of NSP2Pro chikungunya virus (CHIKV): Papain Counterscreen (AID 1964104); settings: purified papain protease activity, enzymatic inhibition; series mostly up to 51 µM; activity change, negative = inhibition: at the top concentration
Sequence (P00784 whole entry, looked up): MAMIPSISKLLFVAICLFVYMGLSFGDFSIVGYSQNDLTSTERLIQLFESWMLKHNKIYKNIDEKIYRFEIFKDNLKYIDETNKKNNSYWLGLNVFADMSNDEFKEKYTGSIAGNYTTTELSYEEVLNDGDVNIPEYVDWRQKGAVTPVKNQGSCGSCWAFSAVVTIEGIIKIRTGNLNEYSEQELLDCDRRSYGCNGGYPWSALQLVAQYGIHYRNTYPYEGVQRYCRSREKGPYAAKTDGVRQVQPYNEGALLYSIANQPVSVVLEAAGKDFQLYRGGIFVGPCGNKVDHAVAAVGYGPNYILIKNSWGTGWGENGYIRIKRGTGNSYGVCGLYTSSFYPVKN
From the text: PI: Natalia J. Martinez Ph.D.
National Center for Advancing Translational Sciences (NCATS),
National Institute of Health (NIH), Rockville, Maryland
Chikungunya virus (CHIKV) is a mosquito-borne RNA virus that has emerged as one of the most important global arboviral threats in the last decade. Although the first CHIKV vaccine has recently been FDA approved for use in healthy adults at increased risk, to date, there are no available antiviral drugs for CHIKV infection. CHIKV nsP2 protease plays a crucial role in the processing of the viral polypeptide precursor to release enzymes required for viral replication, thus making it a promising drug target for antiviral discovery. Here, we established a high-throughput pipeline to identify small molecule inhibitors of nsP2 proteolytic activity. The pipeline is composed of a suite of 1,536-well in vitro assays to support quantitative high-throughput (qHTS) screening campaigns. Specifically, we developed a fluorescence resonance energy transfer (FRET)-based assay using a fluorogenic peptide substrate encompassing an endogenous cleavage site and purified recombinant protease domain (nsP2pro). Using this assay, we interrogated ~37,000 small molecules, including those in drug repurposing libraries as well as chemically diverse and medicinal chemistry-friendly compounds. Hits were selected for follow-up validation against full-length nsP2 and an additional peptide. FRET-based 1,536-well assays for papain, hepatitis C virus NS3-4A, and human furin proteases were implemented to characterize compound selectivity. […] Novel compounds were identified to be potential nsP2 inhibitors and molecular docking analyses were performed to explain the binding mode of selected hits. In vitro antiviral activity was evaluated for a subset of compounds using a high-throughput CHIKV infection assay. To our knowledge, the pipeline presented here is unprecedented for CHIKV antiviral discovery research.
PROTOCOL TABLE (as described by Inglese J, Shamu CE and Guy RK. 2007)
SEQUENCE No. (e.g., 1, 2, 3, etc.); […] (e.g., Cells, Incubation, Reagent, etc.); VALUE; DESCRIPTION.
1a; Reagent; 3 uL; Papain in assay buffer.
1b; Reagent; 3uL; Assay buffer
2; Compound; 17 nL; Echo 655 acoustic dispenser (Beckman Coulter).
3; Incubation; 15 min; room temperature in the dark.
4: Reagent; 1 uL; Z-FR-AMC in assay buffer.
5; Incubation; 15 sec, 271g; centrifugation.
6; Detection; Fluorescence; time 0, Viewlux microplate reader (PerkinElmer) 355 nm excitation, 460 nm emission
7; Incubation; 10 min; room temperature
8; Detection; Fluorescence; time 10; ViewLux microplate reader (PerkinElmer), 355 nm excitation, 460 nm emission.
NOTES (numbers refer to sequence numbers above).
1a. Medium-binding black solid-bottom Greiner plates (cat. 789176-F). Dispense 3 uL of 1.33X papain in assay buffer (100 mM sodium acetate, pH 5.5, 5 mM dl-cysteine, 0.01% Tween-20 v/v) to columns 1, 2, 5-48 via Wako/Kalypsys dispenser. Papain (cat. P4762, Sigma) was dispensed to produce 5 nM final concentration. Enzyme solution kept on ice during experiment. Prepare papain as 50% glycerol (v/v) at final concentration of 10 mg/mL (427 uM, 100 U/mL). Sources: microplates (Greiner 789176-F), papain (Sigma P4762), sodium acetate (Bioworld 40120009-2), cysteine (Sigma 861677), Tween-20 (Sigma P1379), water (GIBCO 10977-015; Gibco).
1b. Dispense 3 uL of assay buffer (100 mM sodium acetate, pH 5.5, 5 mM dl-cysteine, 0.01% Tween-20 v/v) to columns 3 and 4 via Wako/Kalypsys dispenser. Assay buffer solution kept on ice during experiment.
2. Compound addition by single pin transfer (17 nL) using Wako pintool. Compound solutions in source plate: 169 nM to 10 mM DMSO stock solutions. Final concentrations: 0.664 nM to 39.2 uM, respectively. Final DMSO concentration: 0.5% (v/v).
3. RT incubation. Kalypsys lids used as microplate coverings. Protected from light.
4. […]
% is scaled to controls: 0 for no effect and ±100 for the full control effect; potency is read from the fitted curve at half-maximal effect.

SMILES | Potency | activity change, negative = inhibition
Cc1c(S(=O)(=O)O)oc2c1C(=O)C(=O)c1c-2ccc2c1CCCC2(C)C | 18.3 µM (active) | –
CCc1ccccc1NC(=O)c1cnn(-c2ccc(F)cc2)c1C1CCNCC1 | – | -3.43%
O=C(O)c1cccc(-n2[nH]c(-c3ccccc3)cc2=O)c1 | – | -4.53%
CCOc1ccc(NC(=O)c2c(NC(=O)Cc3ccccc3)sc3c2CCC(C)C3)cc1 (stereo unspecified) | – | -1.65%
C[C@@H]1C[C@@H](O)[C@@]23CO[C@]2(CO)C[C@@H](O)CC3[C@@]12CC(c1ccoc1)OC2=O (stereo partly specified) | – | -1.13% [at 33.5 µM]
CCOc1ccc(N(Cc2ccccc2)C(=O)c2nc(S(C)(=O)=O)ncc2Cl)cc1 | – | -4.78%
COC([CH2][Hg])CNC(=O)c1ccccc1OCC(=O)O (stereo unspecified) | – | -5.61%
C[C@@H]1O[C@@H](O[C@@H]2[C@@H](O)[C@H](OCCc3ccc(O)c(O)c3)O[C@H](CO[C@@H]3O[C@H](CO)[C@@H](O)[C@H](O)[C@H]3O)[C@H]2OC(=O)/C=C/c2ccc(O)c(O)c2)[C@H](O)[C@H](O)[C@H]1O | – | -16%
Cn1nnnc1Sc1ncnc2n[nH]c(-c3cccc(S(C)(=O)=O)c3)c12 | – | -21.7% [at 500 µM]
Cc1ccc(N[S+](=O)([O-])c2cc3c(cc2N[C@@H](C)CO)NC(=O)CC3)cc1N[C@@H](C)CO | – | 82.5%
CCOc1ccc(NC(=O)c2c(NC(=O)Cc3ccccc3)sc3c2CCCCC3)cc1 | – | -3.23%
CO[C@]1(NC(=O)CSC(F)F)C(=O)N2C(C(=O)O)=C(CSc3nnnn3CCO)CO[C@H]21 | 6.51 µM (active) | –
Oc1ccc(OC2CCCCO2)cc1 (stereo unspecified) | – | -2.72%
CCC(C)C(=O)OC1C(C)C2(O)C(C=C(CO)CC3(O)C(=O)C(C)=CC32)C2C(C)(C)C12OC(=O)C(C)C (stereo unspecified) | – | -20.1% [at 17.2 µM]
C[C@@H]1[C@H](O)[C@@H]2OC(=O)C3=C2[C@H](CCC3)[C@@]12C[C@@H](c1ccoc1)OC2=O | – | -2.31% [at 33.5 µM]
CC(=O)N[C@@H](C(=O)O[C@H]1CCC(C)(C)[C@@H]2CCC3=C(COC3=O)[C@@]12C)C(C)C | – | -9% [at 33.5 µM]
